# Experimental data: the supplement of paper PMC12350171
# Counter-ions that a name gives are not always drawn.
# Tested on: Haemophilus parainfluenzae
# Experiment: growth AUC normalised to DMSO control (fraction of control); higher = less growth inhibition, active = hit call of the paper
# Settings: 20 µM;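 active = AUC significantly below DMSO controls by Student t-fit with adjusted P under 0.01; inactive = not significantly reduced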
# Summary of the method: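 Pathogens were passaged twice under anaerobic conditions, then inoculated into pre-reduced mGAM plates at a starting OD578 of 0.01, with compound at 20 μM and 1% DMSO, and sealed with breathable membranes. For Haemophilus parainfluenzae, the medium was supplemented with hemin and NAD. OD578 was read every hour for 24 h in three biological replicates. Growth-curve AUC was calculated by the trapezoidal rule up to the exponential-to-stationary transition and normalised to DMSO controls on the same plate.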
row,SMILES,growth AUC normalised to DMSO control
1,CN(C)CCOC(=O)C(c1ccccc1)C1(O)CCCC1 (configuration not stated) [Cyclopentolate hydrochloride],1.04 (inactive)
2,COc1ccccc1N1CCN(CCCCNC(=O)c2ccc3ccccc3c2)CC1,0.997 (inactive)
3,OCCN1CCN(CCCN2c3ccccc3Sc3ccc(C(F)(F)F)cc32)CC1 [Fluphenazine dihydrochloride],0.999 (inactive)
4,C[C@H](CCC(=O)O)[C@H]1CC[C@H]2[C@@H]3C(=O)C[C@@H]4CC(=O)CC[C@]4(C)[C@H]3CC(=O)[C@]12C [Dehydrocholic acid],0.972 (inactive)
5,CN[C@@H]1[C@H](O[C@H]2[C@H](O[C@H]3[C@H](O)[C@@H](O)[C@H](N=C(N)N)[C@@H](O)[C@@H]3N=C(N)N)O[C@@H](C)[C@]2(O)C=O)O[C@@H](CO)[C@H](O)[C@H]1O [Streptomycin sulfate],0.633 (active)
6,NS(=O)(=O)c1cc2c(cc1Cl)NC(C(Cl)Cl)NS2(=O)=O (configuration not stated) [Trichlormethiazide],1.01 (inactive)
7,CCCN(CCC)S(=O)(=O)c1ccc(C(=O)O)cc1 [Probenecid],1.02 (inactive)
8,COc1ccc(CN(CCN(C)C)c2ccccn2)cc1 [Pyrilamine maleate],0.99 (inactive)
9,CCn1cc(C(=O)O)c(=O)c2ccc(C)nc21 [Nalidixic acid sodium salt],0.813 (active)
10,CC(C)(Oc1ccc(CCNC(=O)c2ccc(Cl)cc2)cc1)C(=O)O [Bezafibrate],0.984 (inactive)
11,Cc1cn[nH]c1 [Fomepizole],0.954 (inactive)
12,CN1CCN(C(c2ccccc2)c2ccc(Cl)cc2)CC1 (configuration not stated) [Chlorcyclizine hydrochloride],0.982 (inactive)
13,CCCCC1C(=O)N(c2ccccc2)N(c2ccccc2)C1=O [Phenylbutazone],1.02 (inactive)
14,NS(=O)(=O)c1cc(C(=O)O)c(NCc2ccco2)cc1Cl [Furosemide],1 (inactive)
15,Cc1cccc(C)c1OCC(C)N (configuration not stated) [Mexiletine hydrochloride],1.02 (inactive)
16,Cc1c(Cl)cccc1Nc1ccccc1C(=O)O [Tolfenamic acid],0.852 (active)

row,SMILES,growth AUC normalised to DMSO control
1,CC(=O)c1ccc2c(c1)N(CCCN(C)C)c1ccccc1S2 [Acetopromazine maleate salt],0.95 (inactive)
2,COc1cc(Cc2cnc(N)nc2N)cc(OC)c1OC [Trimethoprim],0.0255 (active)
3,CC[N+](CC)(CC(=O)Nc1c(C)cccc1C)Cc1ccccc1 [Denatonium benzoate],1.05 (inactive)
4,CN1CCCN(C(c2ccccc2)c2ccc(Cl)cc2)CC1 (configuration not stated) [Homochlorcyclizine dihydrochloride],0.942 (inactive)
5,CCOC(=O)C1=C(C)NC(C)=C(C(=O)OC)C1c1cccc([N+](=O)[O-])c1 (configuration not stated) [Nitrendipine],1.03 (inactive)
6,CN(C)CCOC(c1ccccc1)c1ccccc1 [Diphenhydramine hydrochloride],0.992 (inactive)
7,CCOC(=O)OC(C)OC(=O)[C@@H]1N2C(=O)[C@@H](NC(=O)[C@H](N)c3ccccc3)[C@H]2SC1(C)C (some centres not stated) [Bacampicillin hydrochloride],0.0618 (active)
8,Cc1cc(C(C)(C)CC(C)(C)C)ccc1OCCOCC[N+](C)(C)Cc1ccccc1 [Methyl benzethonium chloride],0.994 (inactive)
9,CC(N)CCCC(C)(C)O (configuration not stated) [Heptaminol hydrochloride],1.02 (inactive)
10,"CC(C)Cc1ccc([C@H](C)C(=O)O)cc1 [(S,+) Ibuprofen]",0.941 (inactive)
11,O=C(c1ccc(F)cc1)C1CCN(CCn2c(=O)[nH]c3ccccc3c2=O)CC1 [Ketanserin tartrate hydrate],0.928 (inactive)
12,CCc1nn(CCCN2CCN(c3cccc(Cl)c3)CC2)c(=O)n1CCOc1ccccc1 [Nefazodone hydrochloride],0.942 (inactive)
13,O=c1[nH]cc(F)c(=O)[nH]1 [5-fluorouracil],0.654 (active)
14,CN(C)CCCN1c2ccccc2Sc2ccccc21 [Promazine hydrochloride],0.841 (inactive)
15,C[N+]1(C)CCC(=C(c2ccccc2)c2ccccc2)CC1 [Diphemanil methylsulfate],0.949 (inactive)
16,O=C(NC(Cc1cc(=O)[nH]c2ccccc12)C(=O)O)c1ccc(Cl)cc1 (configuration not stated) [Rebamipide],1.01 (inactive)
